Structures are written as SMILES. The panel holds about 83,000 compounds, 20% with a hit somewhere; the sample as a whole holds those more often.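 In brief: 96-well plates, 48 h treatment, single concentration, percent growth endpoint.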 A number with no mark means an inactive call. Calls of active or inactive are those of the source.

The assay concerns SK-MEL-2 melanoma. Kind of assay: NCI-60 one-dose screen, 48 h (100 = growth as untreated, 0 = no growth, -100 = all killed). To be noted: 10 µM unless noted. How it is done: Growth inhibition of the SK-MEL-2 human tumor cell line is measured as a screen for anti-cancer activity. Cells are grown in 96 well plates and exposed to the test compound for 48 hours. Compounds are tested at a single concentration, which is 10^-5 M for most compounds. The reported endpoint is percent growth (GI% or GIPRCNT), where numbers from 0 - 100% represent growth inhibition, and numbers from -100% - 0 represent cell death. For example, a value of 40 represents 60% growth inhibition. A value of 0 means no net growth occurred over the course of the experiment. A value of -40 indicates 40% of cells at the beginning of the experiment died by the end of the experiment. A value of -100 means all cells are dead at the end of the experiment.
NCI-60 Human Tumor Cell Lines Screen was performed using the standard one-dose NCI protocol, which is described in more detail at https://dtp.cancer.gov/discovery_development/nci-60/default.htm.
Compounds with GIPRCNT values below 10 were considered active. Activity score was based on GIPRCNT using the following formula: […]
Score is 0 for GIPRCNT values of 100 or above, 50 for GIPRCNT values of 0, and 100 for GIPRCNT values of -100.
Turning to `CCCCNC(=O)Oc1ccc(/C(=C(\C)c2ccc(Cl)cc2)c2ccc(OCCN(CC)CC)cc2)cc1`, the growth is 117%.

With `O=c1c2cc(C(F)(F)F)ccc2sc2c(NCCCNCCO)nc3ccccc3c12`, the growth is 84.7%.

As for `CCc1ccc(Oc2c(-c3ccc(OCc4ccc(Cl)cc4)cc3O)n[nH]c2C(F)(F)F)cc1`, the growth was 11.4%.

Consider `CCCCn1c(=O)c(-c2cc(-c3ccc(Cl)cc3)nc(-c3ccc(Cl)cc3)c2)cc2cc(Cl)ccc21`, for which the growth was 120%.

On to `CCOc1ccc2nc(SCc3nc4n(n3)S(=O)(=O)c3ccccc3N4C)sc2c1`, for which the growth is 17.9%.

Regarding `CCCCNc1nc(NN2C(=O)c3cccc4cccc(c34)C2=O)nc(-n2cnc3ccccc32)n1`, the growth is 99%.

`Nc1nc2ccccc2c2c(=O)c3cc(F)ccc3sc12`: the growth was 110%.

Consider `CCOC(=O)c1cnn2c3ccccc3n(S(=O)(=O)c3ccc(OC)cc3)c12`, for which the growth was 66.7%.

As for `COc1cc(CCC[P+](c2ccccc2)(c2ccccc2)c2ccccc2)c(OC)c(OC)c1OC`, the growth was 80.5%.

For the compound `FC(F)(F)c1cc(Nc2ccc3c(OCCCN4CCOCC4)cccc3n2)ccc1Cl`, the growth is 99.6%.

As to `Cc1nc2ccccc2c(/C=C/c2ccc(Cl)cc2)c1C(=O)/C=C/c1cccs1`, the growth was 90.9%.

As for `COc1ccc(/C=N/Nc2cc(=O)[nH]c3ccc(Cl)cc23)cc1`, the growth is 48.8%.

Regarding `COc1c(N2CC3CCCN(C(C)=O)C3C2)c(F)cc2c(=O)c(C(=O)N[C@H]3C(O)[C@@H](O)C(CO)O[C@H]3O)cn(C3CC3)c12` (stereo not given in full), the growth is 111%.

For the compound `COC1=C(C)C(=O)c2c(c(CCCl)c3n2CCC3OC(C)=O)C1=O` (stereo not given), the growth is -45.6% (active).

Consider `CCc1cccc2c1S/C(=C/c1ccc(OC)cc1)C2=O`, for which the growth was 51%.

Take `N#Cc1c(-c2ccc(Cl)cc2)nc(NCCO)[nH]c1=O`: the growth is 94.4%.

In the case of `O=C1CN(CCN2CC(=O)N(Cc3ccccc3)C(=O)C2)CC(=O)N1Cc1ccccc1`, the growth was 106%.

For `O=C(O)c1cn(C2CC2)c2cc(N3CCN(C(=O)Nc4nc(-c5ccc(Cl)cc5)cs4)CC3)c(F)cc2c1=O`, the growth was -18.9% (active).

For the compound `CC(C)n1cnc2c(Nc3cccc(Cl)c3)nc(N[C@H]3CCCC[C@@H]3N)nc21`, the growth is 78.3%.

Turning to `CN1CCN(c2ccc(-c3ccc4ncc(C#N)c(Nc5ccc(F)c(Cl)c5)c4c3)cn2)CC1`, the growth is 49.7%.

As to `CN1C(=C2C(=O)OC(C)(C)OC2=O)CCC1C(=O)NCc1ccc(Cl)cc1Cl` (stereo not given), the growth is 91.7%.

As for `COc1ccc(-c2csc(NC(=O)N3CCN(c4cc5c(cc4F)c(=O)c(C(=O)O)cn5C4CC4)CC3)n2)cc1`, the growth was -20.4% (active).

`CCCCCCN1C(=O)/C(=c2\sc3n(c2=O)C2C(NN=3)N(CC)C(=O)N2CC)c2ccccc21` (stereo not given): the growth was 50.1%.

For the compound `Cc1nc2ccccc2n1CC1C(=O)NC(=O)NC1=O`, the growth was 120%.

As for `NC1CCN(c2nc(Nc3cccc(C(F)(F)F)c3)c3c(=O)[nH]ccc3n2)CC1`, the growth is -77.6% (active).

For the compound `COc1cc(CCC[P+](c2ccccc2)(c2ccccc2)c2ccccc2)c(OC)c2c1OCO2`, the growth is -13.1% (active).

As for `N/C(=N\c1nc2ccccc2s1)NC(=O)Nc1cccc2ccccc12`, the growth was 38.7%.

Consider `O=S(=O)(Nc1ccc(-c2nc(-c3cccc(OCCN4CCOCC4)c3)c(-c3ccnc(Br)c3)[nH]2)cc1)c1ccccc1`, for which the growth was 24.8%.

As for `C=C1C(=O)O[C@H]2[C@H]1CC/C(COC(=O)CCSSCCC(=O)OC/C1=C/CC[C@@]3(C)O[C@H]3[C@H]3OC(=O)C(=C)[C@@H]3CC1)=C\CC[C@@]1(C)O[C@@H]21`, the growth was 52.4%.

Regarding `Cc1ccc(C(=O)NN2C(=O)CSC2c2ccc(Cl)cc2)cn1` (stereo not given), the growth is 102%.

For the compound `Cc1[nH]c(C(=O)Nc2ccc(C(=O)N3CCNCC3)cc2OC(C)C)c(Cl)c1Cl`, the growth is 106%.

On to `Cc1cc2nc3cc(C)c(N)cc3[n+](-c3ccccc3)c2cc1N`, for which the growth is 82.8%.

Turning to `O=C1COCCN1c1ccc(NCc2cn(C(=O)c3ccc(Cl)cc3)c3ccccc23)cc1`, the growth was 61.5%.

For the compound `COc1cc(C(=O)N/N=C/c2cc3cc(OCc4ccccc4)ccc3nc2OC)cc(OC)c1OC`, the growth is 85.4%.

As to `Cc1nc(/N=C(\N)NC(=O)Nc2ccccc2Cl)sc1C`, the growth was 45.6%.

For `Cc1ccc(C(=O)N/N=C/c2cccc(Oc3ccccc3)c2)cn1`, the growth was 44.5%.

In the case of `CCCCCCCCCCCCCCCCCCOc1ccccc1CCCOP(=O)(O)OCC[N+](C)(C)C`, the growth is 102%.

Take `CCc1ccccc1-n1c(N)c(C#N)c(-c2ccc(Cl)cc2)c(C#N)c1=O`: the growth was 117%.

Turning to `O=C1CCC/C=C\C[C@H]2C=CC(=O)/C2=C/C[C@H](CCc2cccc(C(F)(F)F)c2)O1`, the growth is -57.2% (active).

Regarding `Cc1nc2ccccc2c(/C=C/c2ccc(Cl)cc2)c1C(=O)/C=C/c1ccc(C(F)(F)F)cc1`, the growth was -31.9% (active).

Values taken from PubChem BioAssay (NCI).
